14 compounds from PubChem BioAssay (NCI) can be followed below.

SMILES strings stand for the structures. The panel holds about 83,000 compounds, 20% with a hit somewhere; the sample as a whole holds those more often.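 Single-concentration screen, 48 h exposure, 96-well plates. Endpoint: percent growth. Below 10 = active.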 Values without a mark were called inactive. Activity calls are given as the source filed them.

Among the test systems are HCT-15 colon; HT29 colon; SNB-75 CNS; SNB-19 CNS; U251 CNS; PC-3 prostate; SK-MEL-5 melanoma; LOX IMVI melanoma; SK-MEL-28 melanoma.
What all share (assay): NCI-60 one-dose screen, 48 h (100 = growth as untreated, 0 = no growth, -100 = all killed)
What all share (conditions): 10 µM unless noted

On to `Cn1cc(-c2csc(-c3cn(CCN)c4ccc(F)cc34)n2)c2cccnc21`, for which the growth in the assay on HCT-15 colon is 55.9%; in the assay with HT29 colon, 74.7%; with SNB-75 CNS, 75.7%; in the assay on SNB-19 CNS it was 77.7%; in the assay on U251 CNS, 81.4%; in the assay with PC-3 prostate it was 61.3%. Further, the figures for the growth in the assay with SK-MEL-5 melanoma, in the assay on LOX IMVI melanoma and in the assay with SK-MEL-28 melanoma were 57%, 60.4% and 98.2%, respectively.
As for `COc1ccc2c(c1)c(-c1nc(-c3c[nH]c4ncccc34)cs1)cn2CCCN1CCCCC1`, the growth with HCT-15 colon was -5.93% (active); with HT29 colon it was -51.8% (active); in the assay with SNB-75 CNS, 46.9%; in the assay with SNB-19 CNS it was 43.9%; in the assay on U251 CNS it was -17.7% (active); in the assay with PC-3 prostate it was 28.5%. Further, the growth with SK-MEL-5 melanoma is -87.6% (active); with LOX IMVI melanoma, -75.6% (active); in the assay with SK-MEL-28 melanoma it was -74.9% (active).
As to `COc1cnc2c(c1)C(=O)c1c-2n(CCCNCCN2CCOCC2)c(=O)c2cc([N+](=O)[O-])ccc12`, the growth was 0.784% (active) in the assay with HCT-15 colon; 1.17% (active) with HT29 colon; -4.98% (active) in the assay on SNB-75 CNS; 15.2% in the assay on SNB-19 CNS; -56.5% (active) in the assay with U251 CNS; 15.7% in the assay with PC-3 prostate. Moreover, the growth in the assay with SK-MEL-5 melanoma was -87.8% (active); with LOX IMVI melanoma it was -66.2% (active); in the assay on SK-MEL-28 melanoma, 47.5%.
Take `CCC(CC)C(=O)OC(C)COc1ccc(C(C)(C)C)cc1` (stereo unspecified): the growth in the assay on HCT-15 colon is 109%; with HT29 colon it was 71.7%; in the assay with SNB-75 CNS, 94.8%; in the assay with SNB-19 CNS, 103%; in the assay with U251 CNS, 90.1%; with PC-3 prostate, 73.2%. In addition, the results for the growth in the assay on SK-MEL-5 melanoma, with LOX IMVI melanoma and in the assay on SK-MEL-28 melanoma were 98.7%, 106% and 101%, respectively.
`Cn1cc(-c2csc(-c3cn(CCCN4CCCCC4)c4ccc(F)cc34)n2)c2cccnc21`: the growth is 77.5% in the assay on HCT-15 colon; 75.2% in the assay on HT29 colon; 77.2% with SNB-75 CNS; 90.3% with SNB-19 CNS; 85.2% with U251 CNS; 71.5% in the assay on PC-3 prostate. The growth with SK-MEL-5 melanoma is -27.7% (active); in the assay on LOX IMVI melanoma it was 85.4%; in the assay with SK-MEL-28 melanoma, -78.9% (active).
Turning to `CCCCC[C@H]1CC=C2C(=O)C(Cl)=C[C@@H]2CC=CCCCC(=O)O[C@@H](CCCCC)CC=C2C(=O)C(Cl)=C[C@@H]2CC=CCCCC(=O)O[C@@H](CCCCC)CC=C2C(=O)C(Cl)=C[C@@H]2CC=CCCCC(=O)O1`, the growth was 71.6% [8 µM] in the assay with HCT-15 colon; 44.4% [8 µM] in the assay with HT29 colon; 106% [8 µM] with SNB-75 CNS; 61.3% [8 µM] in the assay on SNB-19 CNS; 35.2% [8 µM] in the assay with U251 CNS; 70.2% [8 µM] in the assay on PC-3 prostate. The growth with SK-MEL-5 melanoma was 62.2% [8 µM]; in the assay with LOX IMVI melanoma, 14.5% [8 µM]; in the assay with SK-MEL-28 melanoma it was 52% [8 µM].
Take `NC(=O)NCC1CCCCC1`: the growth was 94.5% in the assay with HCT-15 colon; 102% with HT29 colon; 90.7% in the assay on SNB-75 CNS; 115% in the assay with SNB-19 CNS; 104% with U251 CNS; 104% in the assay with PC-3 prostate. For the same compound, the growth in the assay with SK-MEL-5 melanoma was 109%; in the assay with LOX IMVI melanoma, 94.1%; in the assay with SK-MEL-28 melanoma it was 110%.
For `Nc1nc2c3ccncc3cc(-c3cccc(Cl)c3)c2c2cnccc12`, the growth was 28.5% in the assay with HCT-15 colon; 33.2% in the assay with HT29 colon; 57% in the assay with SNB-75 CNS; 51.4% in the assay with SNB-19 CNS; 29.2% in the assay with U251 CNS; 20% in the assay on PC-3 prostate. The growth was 50.4% in the assay on SK-MEL-5 melanoma, -50.9% (active) in the assay with LOX IMVI melanoma and 53.1% in the assay on SK-MEL-28 melanoma.
As to `Cc1cc(N(CCNc2ccnc3cc(Cl)ccc23)Cc2ccco2)nc(Cl)n1`, the growth in the assay on HCT-15 colon was 1.35% (active); in the assay with HT29 colon it was -33.4% (active); in the assay on SNB-75 CNS, -88.7% (active); in the assay on SNB-19 CNS, 15.4%; with U251 CNS, -66.5% (active); with PC-3 prostate, -54.4% (active). Also, the growth with SK-MEL-5 melanoma was -63.4% (active); in the assay with LOX IMVI melanoma, -64.8% (active); in the assay with SK-MEL-28 melanoma, -33.4% (active).
Turning to `Brc1ccc2c(c1)c(-c1nc(-c3c[nH]c4ncccc34)cs1)cn2CCCN1CCCCC1`, the growth in the assay on HCT-15 colon was -80% (active); with HT29 colon, -87.2% (active); in the assay on SNB-75 CNS, 67.6%; with SNB-19 CNS, -68.3% (active); with U251 CNS, -84.2% (active); in the assay on PC-3 prostate, 2.12% (active). The growth is -59.5% (active) in the assay with SK-MEL-5 melanoma, -93.5% (active) with LOX IMVI melanoma and -84.8% (active) with SK-MEL-28 melanoma.
As for `CCCCC(=O)OC1CCCCC1C` (stereo unspecified), the growth with HCT-15 colon was 108%; in the assay with HT29 colon it was 88.2%; in the assay with SNB-75 CNS, 87.6%; with SNB-19 CNS, 100%; in the assay with U251 CNS it was 85.6%; with PC-3 prostate, 68.1%. Besides, the growth was 91.2% with SK-MEL-5 melanoma, 97.9% with LOX IMVI melanoma and 98.4% in the assay on SK-MEL-28 melanoma.
Regarding `COc1ccc(NC(=S)N/N=C/c2ccccc2SSCCC(=O)OC[C@H]2O[C@H](O)[C@H](O)[C@@H](O)[C@@H]2O)cc1`, the growth with HCT-15 colon is 71.8%; with HT29 colon it was 102%; in the assay with SNB-75 CNS it was 86.3%; in the assay with SNB-19 CNS it was 72.2%; in the assay on U251 CNS, 59.5%; with PC-3 prostate it was 59.9%. The growth is 71.7% with SK-MEL-5 melanoma, 59.6% in the assay on LOX IMVI melanoma and 85.3% with SK-MEL-28 melanoma.
With `Cn1cc(-c2csc(-c3cn(CCCN4CCCCC4)c4ccccc34)n2)c2cccnc21`, the growth with HCT-15 colon is -78.2% (active); in the assay on HT29 colon, -87.7% (active); in the assay on SNB-75 CNS it was 49.3%; in the assay on SNB-19 CNS, -65.6% (active); in the assay on U251 CNS, -90.5% (active); in the assay on PC-3 prostate it was -55.7% (active). The growth in the assay with SK-MEL-5 melanoma was -98.5% (active); in the assay with LOX IMVI melanoma, -71.9% (active); in the assay on SK-MEL-28 melanoma it was -82.6% (active).
Regarding `C[C@@H]1CCCCCCCCC[C@H](O)C(=O)C[C@@H](SC[C@@H](O)C(=O)O)C(=O)O1`, the growth with HCT-15 colon was 87.3%; with HT29 colon, 82.1%; in the assay with SNB-75 CNS it was 95.2%; in the assay on SNB-19 CNS, 102%; in the assay with U251 CNS it was 89.4%; with PC-3 prostate, 83%. In addition, the growth in the assay with SK-MEL-5 melanoma is 104%; in the assay with LOX IMVI melanoma, 71.8%; with SK-MEL-28 melanoma, 107%.
